The values below come from PubChem BioAssay (EPA / NIEHS).

Some structures have more than one record in an assay (separate samples or runs), and their calls can disagree. The source made the active and inactive calls. How the source made its calls: active means hit-call score of the fitted dose curve at least 0.9, where 1 is the maximum; inactive means score below 0.9.

One may read the AC50 as the concentration giving half of the maximal activity seen.

Read-out in this experiment: Interleukin-8 (IL8), CXCL8 (gene 3576)
The experiment can be described thus: BSK_LPS_IL8: BioMAP Diversity Plus: LPS Assay for Interleukin-8 (IL8) Biomarker Activity (AID 2283078). As to conditions: primary human HUVEC with PBMC; actives raise or lower the signal. How it is done:
BSK_LPS is a cell-based, multiplexed-readout assay that uses umbilical vein endothelium and peripheral blood mononuclear cells, a human vascular primary cell co-culture, with measurements taken at 24 hours after chemical dosing in a 96-well plate.BSK_LPS_IL8 is an assay component measured in the BSK_LPS assay. It measures IL-8 antibody related to regulation of gene expression using ELISA technology.Data from the assay component BSK_LPS_IL8 was analyzed into 1 assay endpoint. This assay endpoint, BSK_LPS_IL8, was analyzed with bidirectional fitting relative to DMSO as the negative control and baseline of activity. Using a type of binding reporter, gain or loss-of-signal activity can be used to understand changes in the signaling as they relate to the gene CXCL8. Furthermore, this assay endpoint can be referred to as a primary readout, because this assay has produced multiple assay endpoints where this one serves a signaling function. To generalize the intended target to other relatable targets, this assay endpoint is annotated to the cytokine intended target family, where the subfamily is interleukins.
The levels of cell surface (or secreted, indicated by the prefix "s") biomarker endpoints were measured by ELISA. Overt cytotoxicity to cells in confluent adherent cultures (all systems other than the BT system) was assessed by measuring total protein levels using sulforhodamine B (SRB) staining in parallel cultures at the time of biomarker measurements, indicated as SRB endpoints. For proliferation assays for adherent cell types, individual cell types are cultured at sub-confluence and relative cell numbers quantified by SRB staining at time points optimized for each system (48 h: 3C and CASM3C systems; 72 h: BT and HDF3CGF systems; 96 h: SAg system). SRB was performed by staining cells with 0.1% SRB after fixation with 10% TCA and reading wells at 560 nm.Viability and proliferation of PBMC (T cells) was quantified by Alamar Blue reduction for the SAg and BT systems. For PBMC viability (referred to as PBMC Cytotoxicity within the assay endpoint names), cells were plated (75,000/well in a 96-well plate) and then chemical samples added for 1 h before addition of activators, SEB and TSST-1 (20 ng/mL final concentration each). Cells were incubated for 90 h. Then, Alamar Blue (20 uL/well) (Invitrogen, Cat DAL1100) was added for 6 h, and the plates were read with a fluorescence microplate reader at 546/580 nm (excitation/emission). For PBMC proliferation, cells were plated and activated as above but incubated for only 16 h prior to addition of Alamar Blue. Plates were read after 6 h.
As to `CC(C)(C)c1cccc(C(C)(C)C)c1O`, the result was inactive.

As for `c1ccc2c(c1)Cc1ccccc1-2`, the outcome was inactive.

Regarding `CCc1nn(C2CCCCC2)c2cc(C3(C#N)CCC(C(=O)O)CC3)ccc12` (stereo not given), the AC50 is 20 µM (active).

For the molecule `Oc1cccc(O)c1`, the result was inactive.

In the case of `CC(=O)CC(C)(C)O`, the outcome was inactive.

As for `CCc1ccc(CCOc2ccc(CC3SC(=O)NC3=O)cc2)nc1` (stereo not given), the outcome was inactive.

As for `CCCCCCC(=O)O`, the result was inactive.

For the molecule `NC(=O)N(O)[C@@H]1C=C[C@H](Oc2cccc(Oc3ccc(F)cc3)c2)C1`, the outcome was inactive.

Consider `c1ccc2c(c1)ccc1ccccc12`, for which the result was inactive.

`CCCCOCCO`: the result was inactive.

With `CCCOC(=O)c1ccc(O)cc1`, the outcome was inactive.

In the case of `c1ccc2cc3c(ccc4ccccc43)cc2c1`, the outcome was inactive.

As to `O=[N+]([O-])c1ccc(O)cc1`, the result was inactive.

`CCCCCCCC(=O)O`: the outcome was inactive.

For the molecule `ClC1=C(Cl)C(Cl)(Cl)C(Cl)=C1Cl`, the AC50 was 13.9 µM (active).

As for `C=C(C)C(=O)OCCC(F)(F)C(F)(F)C(F)(F)C(F)(F)C(F)(F)C(F)(F)F`, the outcome was inactive.

Regarding `OCCC(F)(F)C(F)(F)C(F)(F)C(F)(F)C(F)(F)C(F)(F)F`, the result was inactive.

Regarding `CC[C@H](c1ccc(O)cc1)[C@@H](CC)c1ccc(O)cc1`, the AC50 is 35.1 µM (active).

For `Nc1cccc2c(N)cccc12`, the outcome was inactive.

As for `C#C[C@]1(O)CC[C@H]2[C@@H]3CCC4=CC(=O)CC[C@@H]4[C@H]3CC[C@@]21C`, the AC50 is 4.87 µM (active).

As for `CCN(CC)CCNc1ccc(CNC=O)c2sc3ccc(OC)cc3c(=O)c12`, the AC50 was 11.2 µM (active).

Turning to `OCCC(F)(F)C(F)(F)C(F)(F)C(F)(F)C(F)(F)C(F)(F)C(F)(F)C(F)(F)F`, the AC50 was 30 µM (active) and the outcome was inactive.

Regarding `CN1CCN(c2ccccc2/C=C2\SCCN(c3ccc(Cl)c(Cl)c3)C2=O)CC1`, the AC50 is 20 µM (active).

In the case of `N#C[C@@H]1CC(F)(F)CN1C(=O)CNC1CC2CCC(C1)N2c1ncccn1` (stereo not given in full), the result was inactive.

Turning to `CC[C@H](C)[C@@H](C(=O)O)n1sc2ccccc2c1=O`, the result was inactive.

For `CC#C[C@]1(O)CC[C@H]2[C@@H]3CCC4=CC(=O)CCC4=C3[C@@H](c3ccc(N(C)C)cc3)C[C@@]21C`, the AC50 is 32.6 µM (active).

As for `Oc1cc2ccccc2c2ccccc12`, the AC50 was 12.6 µM (active).

Consider `CCCCCCCCCCCCCC[N+](C)(C)C`, for which the AC50 is 10.9 µM (active).

With `CCCCC(CC)COC(=O)CCCCC(=O)OCc1ccccc1` (stereo not given), the result was inactive.

Take `C[C@@H]1C[C@H]2[C@@H]3CCC4=CC(=O)C=C[C@]4(C)[C@@]3(F)[C@@H](O)C[C@]2(C)[C@@]1(O)C(=O)COP(=O)(O)O`: the outcome was inactive.

For `O=C(O)Cc1cc(I)c(Oc2cc(I)c(O)c(I)c2)c(I)c1`, the AC50 is 20.5 µM (active).

Consider `Cc1oc(-c2ccccc2)nc1CCOc1ccc(C[C@H](Nc2ccccc2C(=O)c2ccccc2)C(=O)O)cc1`, for which the AC50 is 29.1 µM (active).

As to `COC(=O)CCCCC(=O)OC`, the outcome was inactive.

On to `NCC(F)(F)C(F)(F)C(F)(F)C(F)(F)C(F)(F)C(F)(F)C(F)(F)F`, for which the result was inactive.

As to `O=c1c(-c2ccc(O)cc2)coc2cc(O)ccc12`, the result was inactive.

With `CCCOc1sc(C(=O)N2CCC(c3cc(CN)ccc3F)CC2)c(C)c1Br`, the concentration at half-maximal activity (AC50) was 13.6 µM (active).

For the molecule `COCC(C)O` (stereo not given), the result was inactive.

Turning to `COc1ccc([N+](=O)[O-])cc1N`, the result was inactive.

In the case of `CC(C)(C)c1cc(C(C)(C)C)c(O)c(C(C)(C)C)c1`, the outcome was inactive.
